Experimental data taken from PubChem BioAssay (NCI).
Compounds without any hit were thinned out: in the full panel of roughly 79,000, 15% have a hit. Active and inactive are the calls of the source. Cut-off read from the data, not from the text of the source: active = growth inhibition above about 70%; inactive = the rest.

Legend:
[1] = NCI Yeast Anticancer Drug Screen. Data for the rad52 strain (AID 147);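 note: 0% = growth of vehicle-treated control cultures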; conditions: S. cerevisiae rad52 mutant growth inhibition, hits give high values
How it was run: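 Vehicle-treated cultures served as the reference for growth inhibition of compound-exposed yeast bearing a DNA repair mutation.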

[2] = NCI Yeast Anticancer Drug Screen. Data for the wt1 strain (AID 149);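 note: 0% = growth of vehicle-treated wt1 cultures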; conditions: S. cerevisiae wt1 strain (SPY 50644) growth inhibition, hits give high values
How it was run: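 Vehicle-normalised growth inhibition; strain wt1; compound exposure.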

[3] = NCI Yeast Anticancer Drug Screen. Data for the rad50EPP+ strain (AID 151);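 note: 0% = growth of vehicle-treated control cultures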; conditions: S. cerevisiae rad50 mutant strain, hits give high values
How it was run: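 In this screen, rad50EPP+ yeast were exposed to compounds. Growth inhibition was scored against vehicle-treated controls.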

[4] = NCI Yeast Anticancer Drug Screen. Data for the mgt1 strain (AID 153); conditions: S. cerevisiae mgt1 mutant growth inhibition, hits give high values
How it was run: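 mgt1 strain exposed; growth vs vehicle control recorded as inhibition.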

[5] = NCI Yeast Anticancer Drug Screen. Data for the rad50 strain (AID 155);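 note: 0% = growth of vehicle-only cultures of the same strain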; conditions: S. cerevisiae rad50 strain growth inhibition, hits give high values
How it was run: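 A DNA repair-deficient yeast mutant serves as the test organism; compound-induced growth inhibition is calculated against vehicle-treated cells.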

[6] = NCI Yeast Anticancer Drug Screen. Data for the rad14 strain (AID 159);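 note: 0% = growth of vehicle-treated control cultures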; conditions: S. cerevisiae rad14 strain growth inhibition, hits give high values
How it was run: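 Vehicle-treated cultures served as the baseline for growth inhibition of a DNA repair-mutant yeast strain exposed to each compound.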

[7] = NCI Yeast Anticancer Drug Screen. Data for the sgs1 mgt1 strain (AID 161);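 note: 0% = growth of cultures given vehicle only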; conditions: S. cerevisiae sgs1 mgt1 strain, hits give high values
How it was run: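 Read-out: growth inhibition vs vehicle controls. Cells: mutant yeast strain deficient in DNA damage repair.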

[8] = NCI Yeast Anticancer Drug Screen. Data for the CLN2oe strain (AID 163);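 note: 0% = growth of vehicle-only control cultures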; conditions: S. cerevisiae CLN2oe strain, hits give high values
How it was run: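 Inhibition relative to vehicle-treated yeast is reported. Cells: strain with genetic alteration in cell-cycle control, grown with compound.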

[9] = NCI Yeast Anticancer Drug Screen. Data for the cln2 rad14 strain (AID 165);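 note: 0% = growth equal to vehicle treated cultures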; conditions: S. cerevisiae cln2 rad14 strain, hits give high values
How it was run: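 Each compound was tested on cln2 rad14 yeast. Inhibition of growth was calculated against vehicle-exposed controls.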

[10] = NCI Yeast Anticancer Drug Screen. Data for the bub3 strain (AID 167); conditions: S. cerevisiae bub3 mutant strain, hits give high values
How it was run: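 Inhibition values come from growth of compound-treated mutant yeast normalised to vehicle-treated controls.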

[11] = NCI Yeast Anticancer Drug Screen. Data for the wt2 strain (AID 169);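 note: 0% = growth of vehicle-treated yeast cultures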; conditions: S. cerevisiae wt2 strain growth inhibition, hits give high values
How it was run: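 Inhibition of yeast growth was determined after compound treatment, normalised to controls receiving only vehicle.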

[12] = NCI Yeast Anticancer Drug Screen. Data for the mlh1 strain (AID 171);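 note: 0% = growth of vehicle-treated control cultures of the same strain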; conditions: S. cerevisiae mlh1 strain growth inhibition, hits give high values
How it was run: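 Vehicle-normalised growth inhibition of a repair- or checkpoint-altered yeast strain following compound treatment.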

[13] = NCI Yeast Anticancer Drug Screen. Data for the sgs1 strain (AID 173);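 note: 0% = growth of vehicle-only control cultures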; conditions: S. cerevisiae sgs1 mutant, hits give high values
How it was run: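 Screen format: yeast with repair or checkpoint alterations, compound exposure, growth read relative to vehicle.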

[14] = NCI Yeast Anticancer Drug Screen. Data for the mlh1 rad18 strain (AID 175); conditions: S. cerevisiae mlh1 rad18 strain growth inhibition, hits give high values
How it was run: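 Vehicle-treated cultures served as the reference for growth inhibition in a yeast strain carrying DNA damage repair alterations exposed to each compound.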

[15] = NCI Yeast Anticancer Drug Screen. Data for the rad18 strain (AID 177); conditions: S. cerevisiae rad18 mutant growth inhibition, hits give high values
How it was run: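 Test articles were incubated with altered yeast defective in DNA damage repair. Results are given as inhibition of growth versus vehicle.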

[16] = at 5.0 µM (retest, dose inferred, filed as 0.5)
[17] = at 50.0 µM (retest, dose inferred, filed as 5.0)

Measured: growth inhibition

S=C1C(=Nc2ccccc2)N(c2ccccc2)/C(=N\c2ccccn2)N1c1ccccc1
inactive: [1]; at 1.2 µM -2% | [1]; at 3.7 µM 1% | [1]; at 11.0 µM 44% | [2]; at 1.2 µM -4% | [2]; at 3.7 µM -4% | [2]; at 11.0 µM 21% | [3]; at 1.2 µM -3% | [3]; at 3.7 µM -4% | [3]; at 11.0 µM -3% | [3]; at 33.0 µM 11% | [3]; at 100.0 µM 37% | [4]; at 1.2 µM -6% | [4]; at 3.7 µM -5% | [4]; at 11.0 µM 36% | [5]; at 1.2 µM -3% | [5]; at 3.7 µM -2% | [5]; [16] 41% | [5]; at 11.0 µM 46% | [6]; at 1.2 µM -4% | [6]; at 3.7 µM -2% | [6]; at 11.0 µM 36% | [7]; [16] 10% | [8]; at 1.2 µM -8% | [8]; at 3.7 µM -11% | [8]; at 11.0 µM 37% | [9]; [16] 28% | [10]; at 1.2 µM -7% | [10]; at 3.7 µM -13% | [10]; [16] 0% | [10]; at 11.0 µM 31% | [11]; at 1.2 µM -4% | [11]; at 3.7 µM -2% | [11]; at 11.0 µM 27% | [12]; at 1.2 µM -5% | [12]; at 3.7 µM -2% | [12]; at 11.0 µM 37% | [13]; at 1.2 µM -2% | [13]; at 3.7 µM 4% | [13]; at 11.0 µM 66% | [15]; at 1.2 µM -3% | [15]; at 3.7 µM -3% | [15]; at 11.0 µM 57%
active: [1]; at 33.0 µM 99% | [1]; at 100.0 µM 93% | [2]; at 33.0 µM 98% | [2]; at 100.0 µM 98% | [4]; at 33.0 µM 99% | [4]; at 100.0 µM 97% | [5]; at 33.0 µM 98% | [5]; [17] 97% | [5]; at 50.0 µM 98.1% | [5]; at 100.0 µM 91% | [6]; at 33.0 µM 99% | [6]; at 100.0 µM 95% | [7]; [17] 98% | [7]; at 50.0 µM 98% | [8]; at 33.0 µM 99% | [8]; at 100.0 µM 97% | [9]; [17] 97% | [9]; at 50.0 µM 97.4% | [10]; at 33.0 µM 99% | [10]; [17] 97% | [10]; at 50.0 µM 97.7% | [10]; at 100.0 µM 99% | [11]; at 33.0 µM 99% | [11]; at 100.0 µM 95% | [12]; at 33.0 µM 99% | [12]; at 100.0 µM 96% | [13]; at 33.0 µM 99% | [13]; at 100.0 µM 94% | [14]; [16] 76% | [14]; [17] 97% | [14]; at 50.0 µM 97.8% | [15]; at 33.0 µM 99% | [15]; at 100.0 µM 87%
